In PubChem BioAssay (NCATS):
Several values for one entry are separate records, joined by “and”; a condition that tells them apart may be missing. Identical values can stand only once. Records with an inconclusive call do not appear. Activity calls are given as the source filed them. Unless noted, calls come from the whole dose curve; as a rule, active = well fitted curve in the direction sought with a large enough effect; inconclusive = small, poorly fitted or top-dose-only effect, or another doubt; inactive = no such curve, though single readings can be large; an effect the other way counts as inactive or inconclusive.

Legend:
[1] = target: Cellular tumor antigen p53 (Homo sapiens) (UniProt P04637); assay: Primary qHTS for small molecule compounds that upregulate eGFP-tagged delta133p53alpha (in N-terminal) cells. (AID 2060322); conditions: NCI-H358 eGFP-delta133p53alpha fluorescence, 24 h; activation: stronger effect = higher value;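 note: series mostly up to about 56 µM; 0% = DMSO vehicle and 100% = reference activator; nearly all actives have a fitted effect of over 75% in size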
In short: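 NCI-H358 cells pre-induced 24 h with 10 ng/ml doxycycline to express N-terminal eGFP-delta133p53alpha, then dosed 24 h at 37C without doxycycline; fixed, Hoechst-stained, GFP intensity by laser scanning cytometry, normalized to DMSO (0%) and 57.5 uM 5-azacytidine (100%).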

[2] = target: Cellular tumor antigen p53 (Homo sapiens) (UniProt P04637); assay: Primary qHTS for small molecule compounds that upregulate eGFP-tagged delta133p53alpha (in C-terminal) cells. (AID 2060324);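 note: 0% = DMSO wells and 100% = 57.5 µM 5-azacytidine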
In short: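 C-terminal eGFP-tagged delta133p53alpha NCI-H358 line; dox-induced (100 ng/ml, 24 h) then plated without dox; compounds pinned in titration, 24 h 37 °C/5% CO2; PFA fix, Hoechst nuclei; GFP by LSC.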

[3] = target: Aldehyde dehydrogenase, mitochondrial (Homo sapiens) (UniProt P05091); assay: qHTS for Inhibitors of the Aldehyde Dehydrogenase Family (ALDH2) Validation screens (AID 2061302; active = well fitted inhibition curve with a large enough effect; title and protocol of this record describe different tests;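 note: plate controls were DMSO vehicle for no effect and maximal DPI positive control response for full effect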)
[4] = target: Retinaldehyde dehydrogenase 3 (Homo sapiens) (UniProt P47895); assay: qHTS for Inhibitors of the Aldehyde Dehydrogenase Family (ALDH1A3) Validation screen (AID 2061312); note: % is set by controls: 0 for no effect and ±100 for the full control effect; nearly all actives have a fitted effect of over 45% in size

Chain of Cellular tumor antigen p53 (Homo sapiens) (P04637 whole entry, looked up): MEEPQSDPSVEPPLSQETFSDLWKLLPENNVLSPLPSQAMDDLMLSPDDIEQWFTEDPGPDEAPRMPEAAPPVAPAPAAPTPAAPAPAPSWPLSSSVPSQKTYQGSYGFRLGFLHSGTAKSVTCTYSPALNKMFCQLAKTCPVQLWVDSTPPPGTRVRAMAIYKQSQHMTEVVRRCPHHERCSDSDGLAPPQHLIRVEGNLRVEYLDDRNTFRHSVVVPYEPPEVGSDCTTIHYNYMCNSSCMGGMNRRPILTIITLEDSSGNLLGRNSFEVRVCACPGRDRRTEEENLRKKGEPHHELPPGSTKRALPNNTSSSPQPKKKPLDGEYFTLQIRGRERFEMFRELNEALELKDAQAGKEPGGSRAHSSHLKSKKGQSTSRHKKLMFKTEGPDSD

CN1CCc2cc(Cl)c(O)cc2[C@@H](c2ccccc2)C1
inactive: activation [1] -19.2% | Potency [2] | Potency [3] | Potency [4]

CC[N+](C)(C)c1cccc(O)c1
inactive: activation [1] 3.57% | Potency [2] | Potency [3] | Potency [4]

O=C(O)C1CCNCC1
inactive: activation [1] -2.71% | Potency [2] | Potency [3] | Potency [4]

CC(C)[N+](C)(CCOC(=O)C1c2ccccc2Oc2ccccc21)C(C)C
inactive: activation [1] 18.6% and -22.6% | Potency [2] | Potency [3] | Potency [4]

COc1ccc(-c2ccc(N)[n+](CCCC(=O)O)n2)cc1
inactive: activation [1] -20% | Potency [2] | Potency [3] | Potency [4]

OC[C@H]1O[C@@H](n2cnc3c(NC4CCCCC4)ncnc32)[C@H](O)[C@@H]1O
inactive: activation [1] 5.46% | Potency [2] | Potency [3] | Potency [4]

CSc1nc(N)c2ncn([C@@H]3O[C@H](COP(=O)(O)OP(=O)(O)OP(=O)(O)O)[C@@H](O)[C@H]3O)c2n1
inactive: activation [1] 7.61% | Potency [2] | Potency [3] | Potency [4]

COc1ccccc1N1CCN(CCCCN2C(=O)c3ccccc3C2=O)CC1
inactive: activation [1] -14.4% | Potency [2] | Potency [3] | Potency [4]

NC1=NCC2c3ccccc3Cc3ccccc3N12 (configuration not stated)
inactive: activation [1] -14.2% and -12.4% | Potency [2] | Potency [3] | Potency [4]

COc1ccc2c(c1)CCC1C2CC[C@@]2(C)C1CC[C@@H]2NCCCCCCN1C(=O)CCC1=O (some centres not stated)
inactive: activation [1] 10.7% | Potency [2] | Potency [3] | Potency [4]

CC(C)(C)NCC(O)c1cc(O)cc(O)c1 (configuration not stated)
inactive: activation [1] 2.51% and 8.65% | Potency [2] | Potency [3] | Potency [4]

Nc1nc(SCc2ccc([N+](=O)[O-])cc2)c2ncn([C@@H]3O[C@H](CO)[C@@H](O)[C@H]3O)c2n1
inactive: activation [1] -3.28% | Potency [2] | Potency [3] | Potency [4]

OC[C@H]1O[C@H](n2cnc3c(N[C@H]4CCC[C@@H]4O)ncnc32)[C@H](O)[C@@H]1O
inactive: activation [1] -36% | Potency [2] | Potency [3] | Potency [4]

C[C@]12CCC(=O)C=C1CC[C@@H]1[C@@H]2C(=O)C[C@@]2(C)[C@H]1CC[C@]2(O)C(=O)CO
inactive: activation [1] 0.837% and -9.81% | Potency [2] | Potency [3] | Potency [4]

CC(=O)SCC[N+](C)(C)C
inactive: activation [1] -8.68% | Potency [2] | Potency [3] | Potency [4]

CNC(=O)[C@H]1O[C@@H](n2cnc3c(NCc4cccc(I)c4)ncnc32)[C@H](O)[C@@H]1O
inactive: activation [1] -36.7% | Potency [2] | Potency [3] | Potency [4]

O=C1NC(=O)[C@@]2(CCOc3ccc(F)cc32)N1
inactive: activation [1] -3.95% and 3.53% | Potency [2] | Potency [3] | Potency [4]

OC[C@H]1NC[C@@H](O)[C@@H]1O
inactive: activation [1] 4.88% | Potency [2] | Potency [3] | Potency [4]

CC(=O)c1ccc2c(c1)N(CCCN(C)C)c1ccccc1S2
inactive: activation [1] 3.95% and -33.1% | Potency [2] | Potency [3] | Potency [4]

CC(=O)Nc1nnc(S(N)(=O)=O)s1
inactive: activation [1] 21.8% and -10.7% | Potency [2] | Potency [3] | Potency [4]

OCC1O[C@H](O)C(Cl)C(O)C1O (some centres not stated)
inactive: activation [1] -8.54% | Potency [2] | Potency [3] | Potency [4]

CC(/C=C/c1cccc(Oc2ccc(F)cc2)c1)N(O)C(N)=O (configuration not stated)
inactive: activation [1] -36% | Potency [2] | Potency [3] | Potency [4]

CCc1cccc(N(C)C(N)=Nc2cccc3ccccc23)c1
inactive: activation [1] 19.2% | Potency [2] | Potency [3] | Potency [4]

C[C@](N)(Cc1ccc(O)cc1)C(=O)O
inactive: activation [1] -4.18% and 8.39% | Potency [2] | Potency [3] | Potency [4]

CCCOC(=O)c1c(-c2ccccc2)nc(CC)c(C(=O)SCC)c1CCC
inactive: activation [1] -30.9% | Potency [2] | Potency [3] | Potency [4]

CC(C)C[C@H](NC(=O)C1OC1C(=O)O)C(=O)NCCCCN=C(N)N (some centres not stated)
inactive: activation [1] -1.96% | Potency [2] | Potency [3] | Potency [4]

NC(=O)c1cn(Cc2c(F)cccc2F)nn1
inactive: activation [1] -12.6% and -6.02% | Potency [2] | Potency [3] | Potency [4]

CCNC(=O)N1CCN(CCCC(c2ccc(F)cc2)c2ccc(F)cc2)CC1
inactive: activation [1] -22% and -43.5% | Potency [2] | Potency [3] | Potency [4]
